Source: PubChem BioAssay AID1159580 (chemical genetic matrix, 2015)
Where “and” joins values, the source holds several entries; their conditions need not be identical. Identical values can stand only once. The whole screen tested about 5,500 compounds, of which about 2,000 (36%) were called active. Inconclusive results (about 18%) are left out. Rule as the data show it: active = normalized growth mostly below about 0.91 (no sharp cut-off); inconclusive = no clear call, values can overlap the other calls; inactive = mostly above about 0.92. The list shows a part of the results.

Test: chemical genetic growth profiling, strain panel (AID 1159580);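 also: tested at 20 µM; growth read once vehicle control cultures reached saturation at 30 °C; 1 = growth at the plate median or of vehicle wells; lower values mean less growth of the strain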
Conditions: S. cerevisiae deletion strains, growth OD

Measured: normalized growth

C[C@]12C=CC(=O)C=C1CCC1C2C(=O)C[C@@]2(C)C1CC[C@]2(O)C(=O)CO (stereo not given in full)
inactive: locus YAL013W, strain DEP1, stronger effect = lower value 0.992 | locus YAL021C, strain ccr4, stronger effect = lower value 1.03 | locus YAL026C, strain drs2, stronger effect = lower value 1.02 | locus YAL030W, strain snc1, stronger effect = lower value 0.997 | locus YBL061C, strain skt5, stronger effect = lower value 0.992 | locus YBR009C, strain hhf1, stronger effect = lower value 1.01 | locus YBR021W, strain FUR4, stronger effect = lower value 0.985 | locus YBR023C, strain chs3, stronger effect = lower value 1.01 | locus YBR171W, strain sec66, stronger effect = lower value 0.979 | locus YBR229C, strain ROT2, stronger effect = lower value 0.954 | locus YBR231C, strain swc5, stronger effect = lower value 1.01 | locus YBR279W, strain paf1, stronger effect = lower value 1 | locus YCL011C, strain gbp2, stronger effect = lower value 1 | locus YCL016C, strain dcc1, stronger effect = lower value 1.01 | locus YCL029C, strain bik1, stronger effect = lower value 0.978 | locus YCL061C, strain MRC1, stronger effect = lower value 1 | locus YCL069W, strain vba3, stronger effect = lower value 0.996 | locus YCR088W, strain abp1, stronger effect = lower value 0.989 | locus YDL005C, strain med2, stronger effect = lower value 0.981 | locus YDL035C, strain GPR1, stronger effect = lower value 0.981 | locus YDL040C, strain nat1, stronger effect = lower value 0.995 | locus YDL074C, strain BRE1, stronger effect = lower value 0.965 | locus YDL101C, strain DUN1, stronger effect = lower value 0.985 | locus YDL134C, strain PPH21, stronger effect = lower value 0.992 | locus YDL185W, strain tfp1, stronger effect = lower value 0.983 | locus YDL192W, strain arf1, stronger effect = lower value 0.997 | locus YDR001C, strain nth1, stronger effect = lower value 1 | locus YDR069C, strain doa4, stronger effect = lower value 0.98 | locus YDR101C, strain arx1, stronger effect = lower value 0.991 | locus YDR137W, strain rgp1, stronger effect = lower value 1.01 | locus YDR150W, strain NUM1, stronger effect = lower value 0.987 | locus YDR159W, strain sac3, stronger effect = lower value 1.01 | locus YDR162C, strain NBP2, stronger effect = lower value 0.992 | locus YDR195W, strain ref2 0.916 | locus YDR297W, strain sur2, stronger effect = lower value 0.989 | locus YDR318W, strain mcm21, stronger effect = lower value 0.996 | locus YDR334W, strain swr1, stronger effect = lower value 0.999 | locus YDR335W, strain msn5, stronger effect = lower value 0.997 | locus YDR388W, stronger effect = lower value 0.986 | locus YDR392W, strain spt3, stronger effect = lower value 1.05 | locus YDR502C, strain sam2, stronger effect = lower value 0.989 | locus YEL003W, strain gim4, stronger effect = lower value 1 | locus YEL037C, strain rad23, stronger effect = lower value 0.996 | locus YEL061C, strain CIN8 (second series), stronger effect = lower value 0.997 | locus YEL061C, strain CIN8, stronger effect = lower value 0.985 | locus YER015W, strain faa2, stronger effect = lower value 0.996 | locus YER016W, strain bim1, stronger effect = lower value 1.01 | locus YER110C, stronger effect = lower value 0.966 | locus YER111C, strain swi4, stronger effect = lower value 0.981 | locus YER155C, strain BEM2 (second series), stronger effect = lower value 0.973 | locus YER155C, strain BEM2, stronger effect = lower value 1 | locus YER167W, strain BCK2, stronger effect = lower value 0.991 | locus YFR010W, strain ubp6, stronger effect = lower value 0.984 | locus YGL078C, strain dbp3, stronger effect = lower value 0.984 | locus YGL086W, strain mad1, stronger effect = lower value 0.995 | locus YGL167C, strain pmr1, stronger effect = lower value 0.991 | locus YGL173C, strain kem1, stronger effect = lower value 0.994 | locus YGL227W, strain vid30, stronger effect = lower value 0.999 | locus YGL240W, strain doc1, stronger effect = lower value 0.978 | locus YGL248W, strain PDE1, stronger effect = lower value 0.978 | locus YGL253W, strain hxk2, stronger effect = lower value 0.992 | locus YGR078C, strain PAC10, stronger effect = lower value 0.988 | locus YGR135W, strain pre9, stronger effect = lower value 0.997 | locus YGR252W, strain gcn5, stronger effect = lower value 0.95 | locus YHR013C, strain ard1, stronger effect = lower value 0.999 | locus YHR027C, strain rpn1, stronger effect = lower value 1 | locus YHR030C, strain SLT2, stronger effect = lower value 0.997 and 1.02 | locus YHR079C, strain IRE1 (second series), stronger effect = lower value 0.998 | locus YHR079C, strain IRE1, stronger effect = lower value 1.05 | locus YHR094C, strain hxt1, stronger effect = lower value 0.988 | locus YHR129C, strain ARP1, stronger effect = lower value 0.963 | locus YHR142W, strain chs7, stronger effect = lower value 0.972 | locus YHR200W, strain rpn10, stronger effect = lower value 0.986 | locus YIL066C, strain RNR3, stronger effect = lower value 0.98 | locus YIL073C, strain SPO22, stronger effect = lower value 1.01 | locus YIL125W, strain kgd1, stronger effect = lower value 0.993 | locus YIR030C, strain dcg1, stronger effect = lower value 0.987 | locus YJL092W, strain hpr5, stronger effect = lower value 1 | locus YJL095W, strain BCK1 (second series), stronger effect = lower value 1.01 | locus YJL095W, strain BCK1, stronger effect = lower value 0.982 and 1.03 | locus YJL115W, strain asf1, stronger effect = lower value 0.988 | locus YJL129C, strain trk1, stronger effect = lower value 0.978 | locus YJL134W, strain LCB3, stronger effect = lower value 0.995 | locus YJL154C, strain vps35, stronger effect = lower value 1 | locus YJL164C, strain tpk1, stronger effect = lower value 1.02 | locus YJL166W, strain qcr8, stronger effect = lower value 0.976 | locus YJL168C, strain set2, stronger effect = lower value 0.992 | locus YJL187C, strain SWE1 (second series), stronger effect = lower value 0.984 | locus YJR043C, strain POL32, stronger effect = lower value 1 | locus YJR066W, strain TOR1, stronger effect = lower value 0.976
